Measured values: PubChem BioAssay (Tox21)
Records with an inconclusive call do not appear. Some compounds were tested as several samples or in several runs, with calls that do not always agree. The source made the active and inactive calls. Unless noted, the call rests on the fitted dose curve; in most records, active means well fitted curve in the direction sought with a large enough effect in the repeat runs; inconclusive means weak or mixed curves; inactive means no such curve, though single readings can be large; an effect the other way counts as inactive or inconclusive.

Assays:
[1] = qHTS assay to identify small molecule agonists of the peroxisome proliferator-activated receptor delta (PPARd) signaling pathway - cell viability counter screen (AID 743211); further: nearly all actives have a fitted effect of over 55% in size
How it was run: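 Multiplexed format: after the 2 h room-temperature LiveBLAzer B/G FRET step, CellTiter-Glo was added to the same wells. Luminescence after 30 min gave cell viability; compound exposure was 17 h at 37C.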

[2] = target: Peroxisome proliferator-activated receptor delta (Homo sapiens) (UniProt Q03181); assay: qHTS assay to identify small molecule agonists of the peroxisome proliferator-activated receptor delta (PPARd) signaling pathway (AID 743212; calls by dose curve)
How it was run: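 HEK293H PPARd-bla cells; 5 h preincubation 37 C/5% CO2; compound (DMSO) 37 C; LiveBLAzer B/G FRET substrate 2 h RT; fluorescence intensity.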

[3] = qHTS assay to identify small molecule antagonists of the peroxisome proliferator-activated receptor delta (PPARd) signaling pathway - cell viability counter screen (AID 743213); further: nearly all actives have a fitted effect of over 50% in size
How it was run: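 Same-well viability: cells pre-incubated 5 h, dosed with compound plus 300 nM L165041, kept 17 h at 37 C, FRET substrate 2 h RT, then CellTiter-Glo 30 min RT and luminescence.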

[4] = target: Bile acid receptor (Homo sapiens) (UniProt Q96RI1); assay: qHTS assay to identify small molecule antagonists of the farnesoid-X-receptor (FXR) signaling pathway (AID 743217; active means well fitted inhibition curve with a large enough effect in the signal ratio in the repeat runs, not every such curve was filed as active; the % refers to the signal ratio)
How it was run: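 GeneBLAzer FXR-UAS-bla HEK 293T, CDCA-stimulated (50 uM final). Compound treatment 16 h, 37 °C. Detection: beta-lactamase cleavage of B/G FRET substrate, fluorescence.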

[5] = qHTS assay to identify small molecule agonists of the farnesoid-X-receptor (FXR) signaling pathway - cell viability counter screen (AID 743218); further: nearly all actives have a fitted effect of over 45% in size
How it was run: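 Parallel cytotoxicity test: compound-treated (16 h, 37 C) HEK 293T FXR-bla reporter cells were lysed with CellTiter-Glo and luminescence recorded.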

[6] = target: Bile acid receptor (Homo sapiens) (UniProt Q96RI1); assay: qHTS assay to identify small molecule agonists of the farnesoid-X-receptor (FXR) signaling pathway (AID 743220; active means well fitted activation curve with a large enough effect in the signal ratio in the repeat runs, not every such curve was filed as active; the % refers to the signal ratio)
How it was run: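 Beta-lactamase reporter under UAS control in GeneBLAzer FXR HEK 293T cells (5000/well) measured with LiveBLAzer FRET substrate after 2 h at room temperature. Compound exposure lasted 16 h at 37C.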

[7] = qHTS assay to identify small molecule antagonists of the farnesoid-X-receptor (FXR) signaling pathway - cell viability counter screen (AID 743221; active means well fitted cell-killing curve with a large enough effect in the repeat runs, not every such curve was filed as active; further: nearly all actives have a fitted effect of over 50% in size)
How it was run: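 CellTiter-Glo, 30 min RT, luminescence; same wells as the LiveBLAzer FRET read. Cells: FXR-UAS-bla HEK 293T. Treatment: compound with chenodeoxycholic acid 50 uM final, 16 h at 37 C.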

[8] = target: Vitamin D3 receptor (Homo sapiens) (UniProt P11473); assay: qHTS assay to identify small molecule agonists of the vitamin D receptor (VDR) signaling pathway (AID 743222; calls by dose curve)
How it was run: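 In VDR-bla cells, compound-induced beta-lactamase expression is quantified by FRET substrate fluorescence. Treatment lasts 16 h at 37C; substrate develops 2 h at room temperature.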

[9] = qHTS assay to identify small molecule agonists of the vitamin D receptor (VDR) signaling pathway - cell viability counter screen (AID 743224); further: series mostly up to about 63 µM; nearly all actives have a fitted effect of over 50% in size
How it was run: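 Plated VDR-bla cells (4 h, 37C) received compound, incubated 16 h, then LiveBLAzer substrate 2 h RT; CellTiter-Glo added afterwards, luminescence read at 30 min.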

[10] = qHTS assay to identify small molecule antagonists of the vitamin D receptor (VDR) signaling pathway - cell viability counter screen (AID 743225); further: nearly all actives have a fitted effect of over 50% in size
How it was run: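 Cytotoxicity toward the VDR-bla HEK 293T line was scored by ATP-based CellTiter-Glo luminescence, read in the wells already used for the beta-lactamase readout after 16 h compound treatment under 3 nM 1-alpha,25-dihydroxyvitamin D3 stimulation.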

[11] = qHTS assay to identify small molecule agonists of the NFkB signaling pathway - cell viability counter screen (AID 1159515; calls by dose curve; further: series mostly up to about 61 µM; nearly all actives have a fitted effect of over 55% in size)
How it was run: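 Using the same wells as the NFkB reporter read, ME-180 NFkB-bla cells given compounds for 5 hr were assessed for viability via CellTiter-Glo, with luminescence taken after a 30 min room-temperature incubation.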

[12] = qHTS assay to identify small molecule agonists of the endoplasmic reticulum stress response signaling pathway (AID 1159516; active means well fitted activation curve with a large enough effect in the signal ratio in the repeat runs, not every such curve was filed as active; the % refers to the signal ratio)
How it was run: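 An ESRE-bla HeLa cell assay: compounds were pin-transferred from DMSO onto overnight-plated cells and left 5 hr at 37 C. Substrate was then loaded for 2 hr at room temperature before reading fluorescence at 460 nm and 530 nm.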

[13] = qHTS assay to identify small molecule agonists of the endoplasmic reticulum stress response signaling pathway - cell viability counter screen (AID 1159517; calls by dose curve)
How it was run: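 HeLa cells carrying an ESRE-driven beta-lactamase reporter receive compound for 5 hr at 37 C. Cell viability is then gauged with CellTiter-Glo by luminescence, 30 min at room temperature.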

[14] = qHTS assay to identify small molecule antagonists of the retinoid-related orphan receptor gamma (ROR-gamma) signaling pathway - cell viability counter screen (AID 1159520); further: nearly all actives have a fitted effect of over 50% in size
How it was run: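 Cytotoxicity was read from cellular ATP (CellTiter-Glo luminescence) after 16 hr at 37 C with 1 uM doxycycline induction. The inducer was added 2 hr after compound transfer to Tet-on ROR gamma CHO cells.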

[15] = target: Nuclear receptor ROR-gamma (Homo sapiens) (UniProt P51449); assay: qHTS assay to identify small molecule antagonists of the retinoid-related orphan receptor gamma (ROR-gamma) signaling pathway (AID 1159521)
How it was run: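 Readout: ONE-Glo luciferase luminescence, 30 min at room temperature. System: Tet-on RORγ CHO, RORE-LUC. Sequence: compound 2 h, doxycycline 1 uM final, 16 h at 37 C.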

[16] = qHTS assay to identify small molecule agonists of the AP-1 signaling pathway - cell viability counter screen (AID 1159525; calls by dose curve; further: nearly all actives have a fitted effect of over 55% in size)
How it was run: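 Luminescent ATP readout (Cell Titer Glo, 30 min RT), normalised to DMSO and tetra n-octyl ammonium bromide controls. Cells were ME-180 AP-1-bla in 0.5% dialyzed FBS Opti-MEM, with a 5 h, 37 °C compound exposure.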

[17] = qHTS assay to identify small molecule agonists of the AP-1 signaling pathway (AID 1159526; calls by dose curve)
[18] = target: Retinoic acid receptor RXR-alpha (Homo sapiens) (UniProt P19793); assay: qHTS assay to identify small molecule agonists of the RXR signaling pathway (AID 1159527; calls by dose curve; further: nearly all actives have a fitted effect of over 35% in size; further: potency means the concentration at half of the fitted maximal effect)
How it was run: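 Reporter activation is measured as beta-lactamase activity via FRET substrate cleavage (emission 460/530 nm) in HEK 293T cells expressing an RXR-alpha-driven bla construct, following 16 hr compound exposure at 37 C.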

[19] = target: Peroxisome proliferator-activated receptor delta (Homo sapiens) (UniProt Q03181); assay: qHTS assay to identify small molecule antagonists of the peroxisome proliferator-activated receptor delta (PPARd) signaling pathway (AID 743215; active means well fitted inhibition curve with a large enough effect in the signal ratio in the repeat runs, not every such curve was filed as active; the % refers to the signal ratio;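 further: cells stimulated with agonist L165041 at 300 nM final during compound exposure; series mostly up to about 62 µM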)
How it was run: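 HEK293H UAS-bla, PPARd; agonist L165041 300 nM final with cpd in DMSO; 37 C 17 h; FRET substrate, RT 2 h; fluorescence intensity.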

[20] = target: Vitamin D3 receptor (Homo sapiens) (UniProt P11473); assay: qHTS assay to identify small molecule antagonists of the vitamin D receptor (VDR) signaling pathway (AID 743223; active means well fitted inhibition curve with a large enough effect in the signal ratio in the repeat runs, not every such curve was filed as active; the % refers to the signal ratio)
How it was run: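 After VDR-bla cells are plated and left 4 h at 37C, DMSO-dissolved compounds and 3 nM (final) calcitriol agonist are added. Incubation continues 16 h at 37C; FRET beta-lactamase substrate then develops 2 h at room temperature.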

Measured: Potency

Sequence of Bile acid receptor (Homo sapiens) (Q96RI1 whole entry, looked up): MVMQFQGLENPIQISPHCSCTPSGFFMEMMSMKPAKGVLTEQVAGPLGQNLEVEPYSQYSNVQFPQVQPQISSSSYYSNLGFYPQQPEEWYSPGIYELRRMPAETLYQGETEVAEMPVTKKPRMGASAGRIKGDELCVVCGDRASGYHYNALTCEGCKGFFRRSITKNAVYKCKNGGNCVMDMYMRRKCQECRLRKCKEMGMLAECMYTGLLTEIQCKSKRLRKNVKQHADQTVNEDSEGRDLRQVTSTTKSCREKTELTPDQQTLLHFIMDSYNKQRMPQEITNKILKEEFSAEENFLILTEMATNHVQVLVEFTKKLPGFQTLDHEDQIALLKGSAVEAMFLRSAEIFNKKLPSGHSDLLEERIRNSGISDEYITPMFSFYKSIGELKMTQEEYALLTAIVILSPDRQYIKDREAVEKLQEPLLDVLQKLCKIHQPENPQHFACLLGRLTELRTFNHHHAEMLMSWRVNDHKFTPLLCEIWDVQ
Sequence of Vitamin D3 receptor (Homo sapiens) (P11473 whole entry, looked up): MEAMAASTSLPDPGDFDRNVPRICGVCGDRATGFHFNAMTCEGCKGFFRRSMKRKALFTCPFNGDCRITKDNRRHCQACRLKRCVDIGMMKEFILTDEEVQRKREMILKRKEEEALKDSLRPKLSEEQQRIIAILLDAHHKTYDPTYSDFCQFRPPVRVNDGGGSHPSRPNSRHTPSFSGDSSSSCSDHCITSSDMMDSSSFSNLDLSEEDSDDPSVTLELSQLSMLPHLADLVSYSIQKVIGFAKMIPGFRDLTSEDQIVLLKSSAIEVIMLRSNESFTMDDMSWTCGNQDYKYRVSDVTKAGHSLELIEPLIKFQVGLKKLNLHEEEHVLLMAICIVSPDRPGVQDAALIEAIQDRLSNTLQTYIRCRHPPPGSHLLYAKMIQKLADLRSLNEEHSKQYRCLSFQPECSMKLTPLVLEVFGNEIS
Sequence of Retinoic acid receptor RXR-alpha (Homo sapiens) (P19793 whole entry, looked up): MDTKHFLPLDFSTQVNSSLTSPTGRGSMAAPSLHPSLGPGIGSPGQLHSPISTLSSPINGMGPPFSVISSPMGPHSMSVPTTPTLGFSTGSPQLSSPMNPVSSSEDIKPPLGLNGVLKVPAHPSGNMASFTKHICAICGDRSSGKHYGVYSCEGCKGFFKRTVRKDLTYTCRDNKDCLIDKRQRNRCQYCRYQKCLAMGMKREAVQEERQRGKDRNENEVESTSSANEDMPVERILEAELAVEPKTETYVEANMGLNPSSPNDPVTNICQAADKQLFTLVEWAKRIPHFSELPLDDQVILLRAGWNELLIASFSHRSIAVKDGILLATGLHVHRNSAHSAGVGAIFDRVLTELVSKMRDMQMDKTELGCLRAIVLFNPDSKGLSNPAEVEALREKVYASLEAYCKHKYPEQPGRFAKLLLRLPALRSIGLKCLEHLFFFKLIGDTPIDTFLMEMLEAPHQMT
Sequence of Peroxisome proliferator-activated receptor delta (Homo sapiens) (Q03181 whole entry, looked up): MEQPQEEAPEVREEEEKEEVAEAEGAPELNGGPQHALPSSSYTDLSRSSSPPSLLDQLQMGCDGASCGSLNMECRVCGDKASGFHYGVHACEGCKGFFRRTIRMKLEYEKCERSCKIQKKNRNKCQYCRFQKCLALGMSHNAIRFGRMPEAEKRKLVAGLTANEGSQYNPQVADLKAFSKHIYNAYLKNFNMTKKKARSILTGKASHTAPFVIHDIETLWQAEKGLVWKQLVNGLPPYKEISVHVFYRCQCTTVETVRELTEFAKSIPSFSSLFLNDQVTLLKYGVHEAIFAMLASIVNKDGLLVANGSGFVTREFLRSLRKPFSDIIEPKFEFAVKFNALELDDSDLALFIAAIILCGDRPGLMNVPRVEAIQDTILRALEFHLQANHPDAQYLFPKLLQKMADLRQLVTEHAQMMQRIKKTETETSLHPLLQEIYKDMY

COC(c1ccccc1)(c1ccccc1)[C@H](Oc1nc(C)cc(C)n1)C(=O)O
not listed: [19] | [20]
inactive: all other assays above

CC[C@@H](N)CO
not listed: [4] | [6] | [10] | [20]
inactive: all other assays above

CCCCN(CCO)CCCC
not listed: [20]
inactive: all other assays above

CC(=O)N[C@@H](CS)C(=O)O
inactive: all assays above

CC(C)C(=O)c1c(C(C)C)nn2ccccc12
active: [18] 23.9 µM
not listed: [2] | [8]
inactive: all other assays above

O=c1n(CC2CO2)c(=O)n(CC2CO2)c(=O)n1CC1CO1 (stereo unspecified)
active: [18] 3.89 µM
not listed: [4] | [5] | [6] | [19] | [20]
inactive: all other assays above

[Cl][In]([Cl])[Cl]
not listed: [4] | [6] | [10] | [20]
inactive: all other assays above

CC(C)CCOC(=O)c1ccc(N(C)C)cc1
not listed: [4] | [6]
inactive: all other assays above

CN1C(=O)c2ccc([N+](=O)[O-])cc2C1=O
inactive: all assays above

CC(C)CCOCc1ccccc1
not listed: [2] | [4] | [6] | [19] | [20]
inactive: all other assays above

COC(=O)/C=C/c1ccccc1
not listed: [4] | [6] | [10]
inactive: all other assays above

CCC(C)(Oc1ccc(C2(c3ccc(OC(C)(CC)C(=O)O)cc3)CCCCC2)cc1)C(=O)O (stereo unspecified)
not listed: [2] | [8] | [10] | [19] | [20]
inactive: all other assays above

Cc1ccnc2c1NC(=O)c1cccnc1N2C1CC1
11.4 µM (active) and inactive: [18]
not listed: [10] | [20]
inactive: all other assays above

C#CC(C)(CC)OC(=O)c1ccccc1C(=O)O (stereo unspecified)
not listed: [4] | [6] | [10] | [20]
inactive: all other assays above

CCC(CO)(CO)COCC(CC)(CO)CO
not listed: [2] | [4] | [6] | [19]
inactive: all other assays above

NCCCCCC(=O)O
not listed: [2] | [19] | [20]
inactive: all other assays above

O=Cc1ccc(Cl)cc1
not listed: [4] | [6]
inactive: all other assays above

CC(C(O)c1ccc(O)cc1)N1CCC(Cc2ccccc2)CC1 (stereo unspecified)
not listed: [2] | [4] | [6] | [8] | [19] | [20]
inactive: all other assays above

COC(=O)c1cccc(C(=O)OC)c1
not listed: [4] | [6]
inactive: all other assays above

O=C(OCc1ccccc1)c1ccc(O)cc1
not listed: [2] | [8] | [19] | [20]
inactive: all other assays above

Cc1scc2c1N(C(=O)CN1CCN(C)CC1)c1ccccc1NC2=O
not listed: [20]
inactive: all other assays above

O=C(O)CCc1ccccc1
not listed: [4] | [6] | [20]
inactive: all other assays above

C=CS(=O)(=O)O
not listed: [4] | [20]
inactive: all other assays above

NC(N)=Nc1nc(CSCC/C(N)=N/S(N)(=O)=O)cs1
not listed: [20]
inactive: all other assays above

CCN1CCCC1CNC(=O)c1cc(S(=O)(=O)CC)c(N)cc1OC (stereo unspecified)
not listed: [4] | [6]
inactive: all other assays above

CCCCC/C=C/CC1CC(=O)OC1=O (stereo unspecified)
not listed: [2] | [4] | [6] | [10] | [19] | [20]
inactive: all other assays above

CC(C)(C)c1ccccc1
not listed: [2] | [4] | [6] | [19] | [20]
inactive: all other assays above

C[N+]1([O-])CCOCC1
not listed: [4] | [6]
inactive: all other assays above

CC1COC(=O)O1 (stereo unspecified)
not listed: [19]
inactive: all other assays above

CC(C)(C)NCC(O)COc1ccccc1OCC1CCCO1 (stereo unspecified)
not listed: [8] | [20]
inactive: all other assays above

C1COC(NC(C2CC2)C2CC2)=N1
not listed: [4] | [6] | [8] | [20]
inactive: all other assays above
